Assay [1] in a line: antimalarial activity against Dd2 strain (AID 2302;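 active = growth inhibition above 50% at the single 2 µM test dose, taken to imply half-maximal potency below 2 µM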;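 also: 0% = DMSO untreated growth and 100% = chloroquine plus artemisinin killed control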). The settings on record: P. falciparum Dd2 in RBCs, LDH growth readout, 72 h; at 2 µM; stronger effect = higher value.
Assay [2] in a line: HepG2 cytotoxicity, primary screen, cytotoxicity control for P. falciparum antimalarial project, cell-based, ATP luminescence (AID 2303;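 active = inhibition above 50%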;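 also: 0% = DMSO wells and 100% = digitonin-killed cells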). Particulars: HepG2 viability, 24-48 h, at 10 µM, stronger effect = higher value.
Assay [3] deals with L-lactate dehydrogenase (Plasmodium falciparum (isolate CDC / Honduras)) (UniProt Q27743). Nature of the assay: PfLDH activity inhibition – cell lysate, 3D7 strain, counter-screen for P. falciparum growth inhibition project (AID 2304).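 Also: 0% = vehicle and 100% = reference inhibitor.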 Particulars: P. falciparum 3D7 crude extract, LDH APAD/NBT absorbance; at 2 µM; stronger effect = higher value. On the technique in general: A counterscreen serves to expose hits that act by an unwanted route or on another target.

Assay [4] in a line: inhibition of 3D7 malaria parasite growth – strain 3D7 (AID 2306).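 Also: 0% = DMSO wells and 100% = chloroquine plus artemisinin control wells.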 The settings on record: P. falciparum 3D7 erythrocytic growth, LDH absorbance, 72 h; at 2 µM; stronger effect = higher value.
For assay [5], the target named is Calcium-dependent protein kinase 1 (Plasmodium falciparum (isolate 3D7)) (UniProt P62344). Nature of the assay: PfCDPK1 kinase inhibitors, biochemical, TCAMS library (AID 1159585; cut-off not given, nearly all actives have IC50 up to about 0.98 µM;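 also: inhibitors leave more ATP so luminescence rises with inhibition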). Particulars: recombinant PfCDPK1, Kinase-Glo ATP depletion luminescence. A general note: Kinase-Glo reads ATP consumption through a luciferase reaction.
For assay [6], the target named is Plasmodium falciparum protein kinase 6 (PK6, PF3D7_1337100) (UniProt Q8IDW1). In words: PfPK6 kinase inhibitors, biochemical, TCAMS library (AID 1159586). The settings on record: recombinant PfPK6, Kinase-Glo ATP depletion luminescence.
Assay [7] deals with Protein kinase 7 (PK7), Plasmodium falciparum 3D7 (PF3D7_0213400) (UniProt Q7YTF7). In words: inhibition of Plasmodium PK7 catalytic activity – biochemical, TCAMS antimalarial set, Kinase-Glo luminescence (AID 1159587). Particulars: recombinant PfPK7, Kinase-Glo ATP depletion luminescence.
Assay [8] concerns the target Calcium-dependent protein kinase 4 (Plasmodium falciparum (isolate 3D7)) (UniProt Q8IBS5). In words: PfCDPK4 kinase inhibitors, biochemical, TCAMS library (AID 1159588; cut-off not given, nearly all actives have IC50 up to about 0.91 µM). Particulars: recombinant PfCDPK4, Kinase-Glo ATP depletion luminescence.

The structures appear in SMILES notation. A number with no mark means an inactive call. For some of these results: Entries with a potency or affinity are not part of this list. Active and inactive are the calls of the source. Unless noted, no rule for the calls is given here.

The results in this text go back to PubChem BioAssay.

A word on the inhibition: it is the change of the read-out against control, counted positive when it falls.

Calcium-dependent protein kinase 1 (Plasmodium falciparum (isolate 3D7)), sequence (P62344 whole entry, looked up): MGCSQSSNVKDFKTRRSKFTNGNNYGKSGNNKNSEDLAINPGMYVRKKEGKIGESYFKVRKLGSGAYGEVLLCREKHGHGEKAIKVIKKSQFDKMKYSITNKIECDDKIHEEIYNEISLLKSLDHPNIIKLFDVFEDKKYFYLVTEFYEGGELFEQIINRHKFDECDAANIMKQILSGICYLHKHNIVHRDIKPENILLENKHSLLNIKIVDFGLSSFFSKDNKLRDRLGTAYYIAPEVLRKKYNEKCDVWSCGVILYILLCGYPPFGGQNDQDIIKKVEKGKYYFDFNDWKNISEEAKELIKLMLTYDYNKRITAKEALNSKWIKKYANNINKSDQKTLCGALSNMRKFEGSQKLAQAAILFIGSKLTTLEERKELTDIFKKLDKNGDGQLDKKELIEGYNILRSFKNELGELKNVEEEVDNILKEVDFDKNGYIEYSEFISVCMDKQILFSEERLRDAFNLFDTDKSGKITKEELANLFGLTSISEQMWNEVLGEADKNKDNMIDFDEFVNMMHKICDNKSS
L-lactate dehydrogenase (Plasmodium falciparum (isolate CDC / Honduras)), sequence (Q27743 whole entry, looked up): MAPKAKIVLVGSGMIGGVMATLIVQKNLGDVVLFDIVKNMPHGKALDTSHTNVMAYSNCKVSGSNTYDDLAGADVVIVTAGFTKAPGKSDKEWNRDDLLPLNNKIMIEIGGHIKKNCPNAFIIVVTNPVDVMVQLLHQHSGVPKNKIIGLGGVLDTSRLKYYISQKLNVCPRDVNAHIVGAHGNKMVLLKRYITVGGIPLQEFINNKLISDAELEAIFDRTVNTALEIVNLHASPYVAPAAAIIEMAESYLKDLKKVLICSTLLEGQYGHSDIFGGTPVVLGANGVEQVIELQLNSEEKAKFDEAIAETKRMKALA
Protein kinase 7 (PK7), Plasmodium falciparum 3D7 (PF3D7_0213400), sequence (Q7YTF7 1-343): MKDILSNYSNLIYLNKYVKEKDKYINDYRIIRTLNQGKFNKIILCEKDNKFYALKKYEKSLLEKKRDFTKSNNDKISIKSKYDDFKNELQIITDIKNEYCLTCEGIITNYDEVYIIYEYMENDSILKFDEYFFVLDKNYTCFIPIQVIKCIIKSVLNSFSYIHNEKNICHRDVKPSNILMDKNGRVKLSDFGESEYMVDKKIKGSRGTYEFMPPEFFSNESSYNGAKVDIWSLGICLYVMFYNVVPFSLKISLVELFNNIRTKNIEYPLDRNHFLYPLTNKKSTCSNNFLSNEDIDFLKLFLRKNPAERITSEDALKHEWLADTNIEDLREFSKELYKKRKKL
Calcium-dependent protein kinase 4 (Plasmodium falciparum (isolate 3D7)), sequence (Q8IBS5 whole entry, looked up): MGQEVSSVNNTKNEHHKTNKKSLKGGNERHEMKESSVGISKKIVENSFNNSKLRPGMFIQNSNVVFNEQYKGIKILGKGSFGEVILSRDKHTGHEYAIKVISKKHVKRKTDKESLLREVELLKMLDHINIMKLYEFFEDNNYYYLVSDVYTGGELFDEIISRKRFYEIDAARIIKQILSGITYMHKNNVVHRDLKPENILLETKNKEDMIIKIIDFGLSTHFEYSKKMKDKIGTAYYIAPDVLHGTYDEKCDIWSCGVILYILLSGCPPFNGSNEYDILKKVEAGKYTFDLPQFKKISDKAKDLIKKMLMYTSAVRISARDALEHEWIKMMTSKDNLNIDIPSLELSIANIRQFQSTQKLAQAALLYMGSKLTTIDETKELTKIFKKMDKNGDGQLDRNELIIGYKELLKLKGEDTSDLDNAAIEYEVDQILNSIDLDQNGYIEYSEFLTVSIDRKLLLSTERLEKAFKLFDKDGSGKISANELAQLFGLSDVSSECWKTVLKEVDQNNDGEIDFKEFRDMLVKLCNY
Plasmodium falciparum protein kinase 6 (PK6, PF3D7_1337100), sequence (Q8IDW1 1-305): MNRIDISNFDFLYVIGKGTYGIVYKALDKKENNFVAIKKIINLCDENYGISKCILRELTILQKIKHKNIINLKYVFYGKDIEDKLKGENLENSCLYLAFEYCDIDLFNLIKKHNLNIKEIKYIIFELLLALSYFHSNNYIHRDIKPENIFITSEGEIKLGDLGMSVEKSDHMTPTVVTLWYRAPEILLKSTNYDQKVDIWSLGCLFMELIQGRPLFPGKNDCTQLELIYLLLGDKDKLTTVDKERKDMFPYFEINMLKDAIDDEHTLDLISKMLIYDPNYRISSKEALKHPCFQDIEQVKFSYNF

For the compound `CN(C)Cc1cccc(-c2ccc(NC(=O)c3ccc4c(=O)n(CC5CCCO5)cnc4c3)cc2)c1` (stereo not given), the values for the growth inhibition in assay [1] and in assay [4] were 14% and 97% (active), respectively. The inhibition in assay [2] was 28%; in assay [3] it was 0%. In addition, the outcome in assay [5], in assay [6], in assay [7] and in assay [8] was inactive.
For the compound `O=C(/C=C/c1ccc(Cl)c(Cl)c1)N1CCC(CN2CCC(Cc3c[nH]c4ccccc34)CC2)CC1`, the growth inhibition is 13% in assay [1] and 98% (active) in assay [4]. For the same compound, the inhibition in assay [2] is 24%; in assay [3] it was 1%. The result in assay [5], in assay [6], in assay [7] and in assay [8] was inactive.
In the case of `CCCN(C(=O)c1ccccc1C)c1nnc(-c2cccc(C)c2)s1`, the values for the growth inhibition in assay [1] and in assay [4] were 67% (active) and 91% (active), respectively. For the same compound, the inhibition in assay [2] is 8%; in assay [3], -4%. Also, the outcome in assay [5], in assay [6], in assay [7] and in assay [8] was inactive.
As for `CC1CN(c2ccc(NC(=O)c3ccc(F)cc3)cc2)CCN1Cc1cccc(F)c1` (stereo not given), the growth inhibition in assay [1] was 76% (active); in assay [4] it was 81% (active). Besides, the results for the inhibition in assay [2] and in assay [3] were 11% and 2%, respectively. In addition, the result in assay [5], in assay [6], in assay [7] and in assay [8] was inactive.
For the compound `NOCCCOc1ccccc1`, the growth inhibition is -4% in assay [1] and 100% (active) in assay [4]. Also, the inhibition in assay [2] is 20%; in assay [3] it was -4%. The outcome in assay [5], in assay [6], in assay [7] and in assay [8] was inactive.
In the case of `CCCc1c(C(=O)OCC)c2cc(O)ccc2n1-c1ccc(OC)cc1`, the values for the growth inhibition in assay [1] and in assay [4] were 99% (active) and 100% (active), respectively. For the same compound, the inhibition in assay [2] is -2%; in assay [3] it was 0%. In addition, the result in assay [5], in assay [6], in assay [7] and in assay [8] was inactive.
Regarding `O=C(Nc1cccc(-c2ccc(-c3nc4ccc(F)cc4[nH]3)cc2)c1)c1csnn1`, the growth inhibition in assay [1] is 31%; in assay [4] it was 94% (active). Also, the inhibition in assay [2] was 22%; in assay [3], 0%. The outcome in assay [5], in assay [6], in assay [7] and in assay [8] was inactive.
In the case of `COc1ccc(CCN(C)CCCN2CCC(NC(=O)c3cccc4c(=O)c5ccccc5sc34)CC2)cc1OC`, the growth inhibition was 79% (active) in assay [1] and 97% (active) in assay [4]. The inhibition in assay [2] is 67% (active); in assay [3], 4%. Further, the outcome in assay [5], in assay [6], in assay [7] and in assay [8] was inactive.
As to `O=C(C=Cc1ccc(Cl)c(Cl)c1)NCCCCCN1CCCC(CCCNC(=O)[C@@H]2C[C@H]2c2ccccc2)C1` (stereo not given in full), the growth inhibition in assay [1] is 5%; in assay [4] it was 85% (active). Besides, the inhibition in assay [2] was 48%; in assay [3], -1%. The outcome in assay [5], in assay [6], in assay [7] and in assay [8] was inactive.
For `Cc1ccc(CN2CCCN(Cc3cccc(C(=O)Nc4ccc(C(C)(C)C)cc4)c3)CC2)s1`, the growth inhibition in assay [1] was 4%; in assay [4], 85% (active). The inhibition in assay [2] is 31%; in assay [3] it was -5%. For the same compound, the outcome in assay [5], in assay [6], in assay [7] and in assay [8] was inactive.
Consider `CCC[C@@H]([C@@H](CC1CCCCC1)C(=O)N[C@H](C(=O)Nc1nccs1)[C@@H](C)OCc1ccccc1)N(O)C=O`, for which the growth inhibition is 99% (active) in assay [1] and 100% (active) in assay [4]. Besides, the inhibition is 51% (active) in assay [2] and -3% in assay [3]. The result in assay [5], in assay [6], in assay [7] and in assay [8] was inactive.
Consider `Cc1cccc2[nH]c(-c3cccc(-c4cccc(NC(=O)CNc5ccc(C(N)=O)cc5)c4)c3)nc12`, for which the values for the growth inhibition in assay [1] and in assay [4] were 56% (active) and 100% (active), respectively. Further, the inhibition is 15% in assay [2] and 6% in assay [3]. Further, the result in assay [5], in assay [6], in assay [7] and in assay [8] was inactive.
For `COc1ccc(-n2nc(C)c3c2NC(=O)CC3c2ccccc2OCc2ccc(F)cc2)cc1` (stereo not given), the results for the growth inhibition in assay [1] and in assay [4] were 65% (active) and 93% (active), respectively. In addition, the values for the inhibition in assay [2] and in assay [3] were 53% (active) and 7%, respectively. In addition, the result in assay [5], in assay [6], in assay [7] and in assay [8] was inactive.
Regarding `COc1cc(NCC(C)CNCc2cn(Cc3ccccc3)c3ccccc23)nc2ccccc12` (stereo not given), the growth inhibition in assay [1] was 55% (active); in assay [4], 90% (active). Besides, the inhibition was 21% in assay [2] and -6% in assay [3]. The result in assay [5], in assay [6], in assay [7] and in assay [8] was inactive.
In the case of `CN1CCC(OC(=O)c2cc3cc(-c4ccccc4)ccc3n2S(=O)(=O)c2ccccc2)CC1`, the growth inhibition is 10% in assay [1] and 88% (active) in assay [4]. Further, the values for the inhibition in assay [2] and in assay [3] were 31% and -5%, respectively. Also, the outcome in assay [5], in assay [6], in assay [7] and in assay [8] was inactive.
As for `CCN(CC)CCOc1ccc(C(O)(C#CC(O)(c2ccc(C)cc2)c2ccc(OCCN(CC)CC)cc2)c2ccc(C)cc2)cc1` (stereo not given), the growth inhibition in assay [1] is 98% (active); in assay [4], 97% (active). The inhibition was 94% (active) in assay [2] and 6% in assay [3]. The outcome in assay [5], in assay [6], in assay [7] and in assay [8] was inactive.
For the compound `Cc1c(Cl)cccc1S(=O)(=O)Nc1cccc(CCN2CCC(N3CCCCC3)CC2)c1`, the growth inhibition in assay [1] is 82% (active); in assay [4] it was 101% (active). The inhibition in assay [2] was 38%; in assay [3], -1%. Moreover, the outcome in assay [5], in assay [6], in assay [7] and in assay [8] was inactive.
Regarding `Cc1cc(Nc2cccc(C#N)c2)nc(Nc2ccccc2C)n1`, the values for the growth inhibition in assay [1] and in assay [4] were 46% and 95% (active), respectively. Further, the inhibition in assay [2] was 10%; in assay [3] it was 0%. Moreover, the result in assay [5], in assay [6], in assay [7] and in assay [8] was inactive.
Regarding `CC1CCCCC1N(C)C1CCN(CCCNC(=O)C=Cc2ccc(Cl)cc2Cl)CC1` (stereo not given), the growth inhibition in assay [1] was 59% (active); in assay [4] it was 101% (active). For the same compound, the inhibition is 53% (active) in assay [2] and 4% in assay [3]. Further, the result in assay [5], in assay [6], in assay [7] and in assay [8] was inactive.
On to `CCN1CCC(N(CCCCCCCCc2ccc(C(F)(F)F)cc2)C(=O)Cn2c(CCc3cccc(F)c3F)cc(=O)c3ccccc32)CC1`, for which the growth inhibition is 65% (active) in assay [1] and 88% (active) in assay [4]. In addition, the inhibition in assay [2] is 89% (active); in assay [3], 2%. Also, the result in assay [5], in assay [6], in assay [7] and in assay [8] was inactive.
